NS1 inh = qHTS Assay for Inhibitors of Influenza NS1 Protein Function. Potency, µM (series often up to 46.1 µM), inactives show top-dose activity, positive = more growth. 270,000 tested, 0.4% active; calls by dose curve; further: potency means the concentration at half of the fitted maximal effect; actives are rising curves; nearly all actives have a fitted effect of over 50% in size
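S. cerevisiae expressing influenza A NS1, grown in glucose, washed, then diluted 1:100 into pH 6.0 -URA galactose medium with 23 nl compound. Growth recovery read as OD600; NS1-free strain serves as control.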
Shiga inhibitor = A qHTS for Small Molecule Inhibitors of Shiga Toxin | Vero cells, Shiga toxin protein synthesis inhibition reporter | inhibition, % at 38.7 µM | 290,000 tested, 9.2% active; in the data active means inhibition mostly above about 28%, no sharp cut-off; inactive means mostly below about 43%; further: 0% is about no effect
CHX counter = Cycloheximide Counterscreen for Small Molecule Inhibitors of Shiga Toxin; 300,000 tested, 12% active; max response, %; cell reporter, cycloheximide protein synthesis inhibition counterscreen; AID 2314, 2010; in the data active means max response mostly above about 13%, no sharp cut-off; inactive means mostly below about 14%; further: read at 38.3 µM for the half of the compounds with a filed dose; 0% is about no effect
Pf growth 48h = Primary qHTS for delayed death inhibitors of the malarial parasite plastid, 48 hour incubation; P. falciparum luciferase growth in erythrocytes, 48 h; Potency, µM (highest dose often 28.7 µM), for the others: top-dose activity change, negative = inhibition, hits mostly inhibitors; 310,000 tested, 5.9% active; further: potency means the concentration at half of the fitted maximal effect; on the % scale 0 is the no-effect control and ±100 the full control effect
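Growth was read as firefly luciferase luminescence after a 48 h, 37 C, 5% CO2 exposure of compounds to reporter-bearing P. falciparum cultures (0.1% parasitemia, 2% hematocrit final) in Albumax-supplemented RPMI 1640.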
Pf growth 96h = Primary qHTS for delayed death inhibitors of the malarial parasite plastid, 96 hour incubation; AID 504834, 2011; 320,000 tested, 6.9% active; Potency, µM (highest dose often 28.7 µM), without a hit: at the highest dose activity change, negative = inhibition, most hits filed as inhibitors; P. falciparum luciferase reporter growth, 96 h; further: potency means the concentration at half of the fitted maximal effect; on the % scale 0 is the no-effect control and ±100 the full control effect
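Cell-based qHTS: luciferase-tagged P. falciparum in erythrocytes (2% hematocrit, 0.05% parasitemia final) incubated with compounds for 96 hours, 37 C, 5% CO2; luciferase detection reagent then added and luminescence measured.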
Numbers without * were called inactive; i = inactive; ? = inconclusive; . = no result shown; ! = not confirmed by another sample; [ ] = remark or other dose. A selection: hits, their analogues and other compounds. The true share with any hit is near 21%. Unless noted, the call rests on the fitted dose curve; in most records, active means well fitted inhibition curve with a large enough effect; inconclusive means small, poorly fitted or top-dose-only effect, or another doubt; inactive means no such curve, though single readings can be large or run the other way.

SMILES	NS1 inh	Shiga inhibitor	CHX counter	Pf growth 48h	Pf growth 96h
CN(C)c1ccc(C(CN)c2c[nH]c3ccccc23)cc1 (centres undefined)	14%	21	10	9.3µM*	?
COc1ccc(C2/C=C\CN(C(=O)C3CCCCC3)C(C)C(=O)N2Cc2ccc(F)cc2)cc1 (centres undefined)	.	-3	-10	.	.
Cc1ccc(-n2nc(C)c(/C=N/n3c(C)n[nH]c3=S)c2Cl)cc1	5%	10	15	?	-7%
CC(=O)N1CCN(C(=O)c2ccc3c(c2)OCCO3)CC1	9%	-2	2	7%	-28%
COc1ccc(S(=O)(=O)N2CCOC23CCN(S(=O)(=O)c2ccc(C)cc2)CC3)cc1	.	.	.	15µM*	?
OC(COc1ccc(CN2CCCCO2)cc1)CN1CCCCC1 (centres undefined)	2%	15	-8	?	12µM*
COc1cccc(-c2nc3ccccc3s2)c1	-10%	74*	38*	.	i
Cc1cc(S(=O)(=O)Nc2c(NC3CCCCC3)c3ccccc3oc2=O)ccc1F	9%	-15	1	12%	10µM*
O=C(O)/C=C/C(=O)Nc1ccc(C(=O)c2ccccc2)cc1	-5%	-12	-1	-19%	?
CN1CCCN(C(=O)c2cccc(Cl)c2)CC1	-9%	-15	-3	4%	50%
CCOC(=O)c1sc2c(c1C)c(=O)n(CCO)c(=O)n2Cc1ccccc1	8%	-5	-2	?	?
Cc1cnc(NC(=O)CC2CCCC2)s1	.	105*	49*	235%	258%
CC[n+]1ccc(C)c2cc(S(=O)C(F)(F)F)ccc21 (centres undefined)	1%	-10	-4	3.7µM*	?
CC[C@@]1(c2ccccc2OC)ON(c2ccccc2C(F)(F)F)C1=O	.	.	.	0.59µM*	?
O=C(N/N=C/c1ccc[nH]1)c1ccc(COc2cccc3cccnc23)cc1	4%	39	34*	10µM*	?
O=C(CSc1nc2[nH]ncc2c(=O)[nH]1)Nc1cccc([N+](=O)[O-])c1	.	.	.	-26%	20%
COc1ccccc1-c1nnc2n1N=C(c1c(OC)cccc1OC)CS2	.	-6	2	.	.
COCCNc1c2c(c(C#N)c3nc4ccccc4n13)CCCC2	.	3	-1	1.7µM*	?
CC[C@@H](C)[C@@H](O)[C@H](C)C(=O)[C@H](C)/C=C(\C)C[C@H](C)[C@@H]1OC(=O)[C@H]1CC	.	-17	4	.	.
O=C(CSc1nnc(-c2ccncc2)n1Cc1ccco1)Nc1nccs1	3%	1	-2	14%	7.4µM*
CN1CCN(c2nc(-c3ccccc3)c3cc(Cl)ccc3n2)CC1	-9%	-12	4	?	5%
COc1ccc(S(=O)(=O)CCC(=O)NCCc2ccc(S(N)(=O)=O)cc2)cc1	0%	-8	11	-12%	9.3µM*
Fc1ccccc1NC(=S)N(CCN1CCCCC1)Cc1ccco1	.	-9	-5	-13%	?
CN=c1scc(C)n1/N=C/c1ccc(O)c(O)c1O	10%	-15	-11	.	-39%
O=C(CN1C(=O)COc2ccccc21)NCCCN1CCN(c2ccccc2F)CC1	-3%	1	10	1%	14%
SMILES	NS1 inh	Shiga inhibitor	CHX counter	Pf growth 48h	Pf growth 96h
CC(C)NC(=O)CC(=O)N/N=C/c1ccc(Br)cc1	24%	6	5	44%	-5%
COc1cc(OC)nc(NC(=O)NS(=O)(=O)c2ccc(F)cc2)n1	.	-8	0	28%	-22%
C/C(=N/NC(=O)c1cccs1)c1cccc(N)c1	1%	88*	43*	45%	?
COc1cccc(C2c3[nH]c4ccccc4c3CCN2Cc2cccn2-c2ncccn2)c1 (centres undefined)	5%	21	-3	?	5.2µM*
COc1ccc(N/C=C/C(=O)c2ccc3c(c2)OCO3)cc1OC	-36%	61*	67*	61%	?
O=C(Nc1ccc(-c2n[nH]c(=S)o2)cc1)c1ccccc1Br	8%	7	-2	34%	?
Cc1c(C#N)c(NC(=O)c2cccc(Cl)c2)n(Cc2ccccc2)c1C	-5%	-4	-1	12µM*	13µM*
O=C(CN1CCN(c2ccc(Cl)cc2)CC1)c1ccc2c(c1)OCO2	-10%	-5	1	35%	32%
CC(=O)C(C)Oc1ccc2c3c(c(=O)oc2c1)CCCCC3 (centres undefined)	-19%	83*	50*	73%	.
COc1cccc(C2C(C(=O)Nc3ccc(C)cc3C)=C(C)Nc3ncnn32)c1OC (centres undefined)	-1%	-1	-2	12µM*	-11%
CC(=Nc1ccccc1C)C1=C(O)CSC1=O	-3%	-6	1	12%	.
COc1ccc(C(C)=O)cc1COC(=O)c1ccc(C)c(S(=O)(=O)N2CCOCC2)c1	.	.	.	9.3µM*	9.3µM*
Cc1cccc(NC(=O)C[n+]2cccc(C)c2)c1	4%	.	-1	?	0.66µM*
Cc1cc(N)n(-c2ccc(C(=O)O)cc2)n1	5%	33	18	15%	?
Cc1cc(OCc2cc(C(=O)N(C)C(C)c3ccccn3)no2)cc(C)c1Cl (centres undefined)	2%	102*	41*	7%	5%
O=C(OC(c1ccccc1)c1nccc2ccccc12)c1cc([N+](=O)[O-])cc([N+](=O)[O-])c1 (centres undefined)	7%	-5	-6	-14%	10µM*
Cn1c(-c2ccccc2)cnc1NCc1cc(Cl)ccc1O	-20%	18	17*	12µM*	-17%
CC(C)(C)c1ccc(Oc2ccc(NC(=O)c3ccco3)cn2)cc1	-50%	27	-3	2.1µM*	8.3µM*
CN(CCCN1CCOCC1)C(=O)c1cc(COc2cccc(C(F)(F)F)c2)on1	1%	8	-2	15%	-11%
O=C(CC(c1ccco1)C1CCCCC1=O)c1ccccc1 (centres undefined)	-2%	-6	12	-3%	.
Cc1nnc(N2C(=O)C(=O)/C(=C(\O)c3ccc4c(c3)CC(C)O4)C2c2ccccc2)s1 (centres undefined)	?	50*	25*	33%	?
CSc1ccccc1NC(=O)C1=COCCO1	3%	2	1	22%	40%

Source: PubChem
